Consider 29 molecules from PubChem BioAssay (NCATS).

SMILES strings stand for the structures. Values joined by “and” are separate entries in the source; they are usually repeats but may differ in a detail not shown here. Equal entries are not always repeated. A number with no mark means an inactive call. Results filed as inconclusive are left out. Active and inactive are the calls of the source. Unless noted, calls follow the shape of the dose curve; as a rule, active = well fitted curve in the direction sought with a large enough effect; inconclusive = small, poorly fitted or top-dose-only effect, or another doubt; inactive = no such curve, though single readings can be large; an effect the other way counts as inactive or inconclusive. Peptide text beside a SMILES is read from it.

The target of experiment [1] is Tyrosine-protein kinase Yes (Homo sapiens) (UniProt P07947). Kind of experiment: qHTS for small molecule inhibitors of Yes1 kinase: Primary Screen (AID 686947). Also: nearly all actives have a fitted effect of over 60% in size. Also: potency is read from the fitted curve at half-maximal effect. Put shortly:
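ADP-Glo luminescence reports ADP formed by 4 nM Yes1 phosphorylating poly(E4Y) (0.3 mg/mL) with 0.1 mM ATP for 60 min at room temperature, following 20 min compound preincubation; normalised between DMSO wells with and without enzyme.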
For orientation: qHTS replaces the single test concentration by a dilution series.

Experiment [2] can be described thus: qHTS for small molecule inhibitors of Yes1 kinase: Counter Assay (AID 686950).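 Also: no kinase present so only ADP-Glo detection of a fixed ADP amount is tested; luminescence from ADP-Glo reporting ADP in a fixed ATP and ADP mixture; series mostly up to about 77 µM; 0% = DMSO wells with ATP plus ADP and -100% = ATP-only wells without ADP.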 Put shortly:
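ADP-Glo luminescence read after a 60 min room-temperature incubation of compound with an ATP/ADP mix (0.08 mM/0.02 mM) and no kinase, following a 20 min compound preincubation. Signal scaled between ATP+ADP (max) and 0.1 mM ATP-only (min) wells; Tris pH 7.5, Mg2+, DTT.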

Experiment [3] can be described thus: qHTS assay for environmental chemicals that activate the Aryl hydrocarbon Receptor (AhR) signaling pathway (AID 651777). Also: nearly all actives have a fitted effect of over 15% in size. Also: potency is read from the fitted curve at half-maximal effect. As to activation: % of control where 0% means no effect. The note with it: 1A2-DRE human hepatoma cells, luciferase, 24 h; activation: active compounds read high. Put shortly:
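Concentration–response screening used 1,200 1A2-DRE cells per well, 24 hr compound exposure (37 C, 5% CO2), and One-Glo luminescence as the AhR-driven CYP1A2 reporter signal.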

For experiment [4], the target named is Peroxisome proliferator-activated receptor alpha (Homo sapiens) (UniProt Q07869). Kind of experiment: qHTS assay for small molecule agonists of the peroxisome proliferator-activated receptor alpha (PPARalpha) signaling pathway (AID 651778). Also: % of control where 0% means no effect. The note with it: PathHunter PPARalpha complementation, chemiluminescence, 6 h; active compounds read high. Put shortly: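 Chemiluminescence from complemented enzyme reported PPARalpha activation in cells after 6 hr of compound treatment at 37 C. The detection reagent was incubated for 60 min at room temperature, and compounds were scored as agonists.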

A short description of experiment [5]: qHTS assay for small molecule antagonists of the retinoid-related orphan receptor gamma (ROR-gamma) signaling pathway - cell viability counter screen (AID 720652; active = well fitted curve in the direction sought with a large enough effect in the repeat runs; an effect the other way counts as inactive or inconclusive;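 also: CHO reporter cells with doxycycline-induced ROR-gamma expression; series mostly up to about 92 µM; compound exposure lasted 16 hr before ATP read; % is scaled to controls: 0 for no effect and ±100 for the full control effect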). The essentials:
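Steps: seed CHO cells bearing TET-inducible ROR and ROR response element-luciferase; rest 5 hr at 37 C; add compound, then doxycycline; incubate 16 hr; add CellTiter-Glo and read luminescence as ATP-based viability.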

A short description of experiment [6]: qHTS for compounds that reverse cellular toxicity of Amyloid beta (A-beta) peptide in yeast: LOPAC Validation Assay (AID 720559).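 Also: plate controls were DMSO for no effect and equimolar ferric chloride plus clioquinol rescue for full effect.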 The essentials:
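Yeast expressing toxic A-beta grown with pinned compounds at 30 C for 48 hr. Growth measured as absorbance at 600 nm; data normalized to DMSO and to an equimolar FeCl3/clioquinol mixture as positive control.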

Experiment [7] can be described thus: qHTS for Activators of Parkin Expression: LOPAC Validation Assay (NLuc Reporter) (AID 720572). The essentials: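 Compound effects on Parkin promoter activity were measured as NanoLuc luminescence after 24 h at 37 C. The neuronal reporter line also carried FLuc, which was read first. LOPAC compounds were tested at 7 concentrations, with normalization to DMSO (0%) and positive control (100%).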

Experiment [8] is described as follows: qHTS for Activators of Parkin Expression: LOPAC Validation Assay (FLuc Reporter) (AID 720573; also: potency is read from the fitted curve at half-maximal effect). The essentials:
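Neuronal cell line stably expressing FLuc/NLuc coincidence reporter under the Parkin promoter, 1,500 cells/well, dosed 24 h after seeding in 7-point series for 24 h at 37 C. FLuc luminescence read; normalized to DMSO and positive control (100%).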

The target of experiment [9] is Arylsulfatase A (Homo sapiens) (UniProt P15289). Kind of experiment: qHTS screen for enhancers of Arylsulfatase A (ASA1): LOPAC Validation Assay (AID 720538). Also: potency is read from the fitted curve at half-maximal effect. The essentials:
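SV40-transformed fibroblasts from an MLD patient (ASA-I179S) were treated with compound for 48 h at 37 C. They were then lysed with 0.5 mM pNCS substrate (final) for 14 h at room temperature and stopped with NaOH; signal read by fluorescence (Ex 525/Em 598 nm), with increase denoting enhanced activity.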

Experiment [10] addresses Nuclear receptor ROR-gamma (Homo sapiens) (UniProt P51449). Kind of experiment: qHTS assay for small molecule antagonists of the retinoid-related orphan receptor gamma (ROR-gamma) signaling pathway (AID 651802).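 Also: CHO cells with doxycycline-induced ROR-gamma expression; series mostly up to about 92 µM; % is scaled to controls: 0 for no effect and ±100 for the full control effect; nearly all actives have a fitted effect of over 60% in size.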 The essentials:
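Steps: cells dispensed; compound or DMSO transferred by pin tool; doxycycline added to induce the ROR response element-driven luciferase; plates held 16hr at 37C; ONE-Glo added and luminescence measured.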

Tyrosine-protein kinase Yes (Homo sapiens), sequence (P07947 whole entry, looked up): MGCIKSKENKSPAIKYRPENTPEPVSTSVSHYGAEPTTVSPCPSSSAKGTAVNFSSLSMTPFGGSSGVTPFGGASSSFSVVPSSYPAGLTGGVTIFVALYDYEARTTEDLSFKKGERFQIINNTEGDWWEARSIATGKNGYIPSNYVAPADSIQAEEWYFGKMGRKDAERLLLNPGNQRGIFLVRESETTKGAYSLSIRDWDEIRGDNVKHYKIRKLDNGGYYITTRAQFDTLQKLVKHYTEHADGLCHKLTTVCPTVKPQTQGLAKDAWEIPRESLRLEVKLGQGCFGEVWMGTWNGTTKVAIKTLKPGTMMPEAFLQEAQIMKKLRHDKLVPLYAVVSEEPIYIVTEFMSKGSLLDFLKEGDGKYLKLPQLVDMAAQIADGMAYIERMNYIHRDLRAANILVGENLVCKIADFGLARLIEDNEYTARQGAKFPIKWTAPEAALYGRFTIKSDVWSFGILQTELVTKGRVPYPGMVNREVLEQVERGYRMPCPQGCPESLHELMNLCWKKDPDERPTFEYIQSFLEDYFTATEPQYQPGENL
Arylsulfatase A (Homo sapiens), sequence (P15289 whole entry, looked up): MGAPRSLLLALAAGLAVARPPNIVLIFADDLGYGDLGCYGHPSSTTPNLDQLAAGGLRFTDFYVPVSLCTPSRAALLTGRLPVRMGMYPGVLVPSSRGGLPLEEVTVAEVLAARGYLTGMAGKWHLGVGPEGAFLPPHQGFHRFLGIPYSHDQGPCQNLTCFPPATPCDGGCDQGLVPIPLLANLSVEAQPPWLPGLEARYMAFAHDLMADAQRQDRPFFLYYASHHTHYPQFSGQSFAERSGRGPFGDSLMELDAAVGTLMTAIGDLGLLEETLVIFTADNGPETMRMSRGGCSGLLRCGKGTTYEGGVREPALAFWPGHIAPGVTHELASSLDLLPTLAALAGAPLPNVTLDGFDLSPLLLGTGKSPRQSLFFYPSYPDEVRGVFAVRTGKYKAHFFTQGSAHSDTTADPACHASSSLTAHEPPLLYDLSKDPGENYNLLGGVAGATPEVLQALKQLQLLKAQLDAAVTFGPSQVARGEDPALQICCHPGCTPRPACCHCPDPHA
Peroxisome proliferator-activated receptor alpha (Homo sapiens), sequence (Q07869 whole entry, looked up): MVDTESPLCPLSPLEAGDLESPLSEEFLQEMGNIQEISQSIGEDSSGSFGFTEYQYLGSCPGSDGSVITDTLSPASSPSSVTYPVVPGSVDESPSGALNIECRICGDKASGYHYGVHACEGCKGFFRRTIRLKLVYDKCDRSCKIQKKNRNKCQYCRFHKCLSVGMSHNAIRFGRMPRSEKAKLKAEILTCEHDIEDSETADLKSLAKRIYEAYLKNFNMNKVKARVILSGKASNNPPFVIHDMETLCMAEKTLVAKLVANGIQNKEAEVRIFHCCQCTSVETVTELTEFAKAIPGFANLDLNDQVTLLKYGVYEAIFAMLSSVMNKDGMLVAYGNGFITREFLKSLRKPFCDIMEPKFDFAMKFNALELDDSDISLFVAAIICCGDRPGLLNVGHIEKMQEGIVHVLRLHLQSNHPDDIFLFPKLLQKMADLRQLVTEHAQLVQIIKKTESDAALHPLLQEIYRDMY
Nuclear receptor ROR-gamma (Homo sapiens), sequence (P51449 whole entry, looked up): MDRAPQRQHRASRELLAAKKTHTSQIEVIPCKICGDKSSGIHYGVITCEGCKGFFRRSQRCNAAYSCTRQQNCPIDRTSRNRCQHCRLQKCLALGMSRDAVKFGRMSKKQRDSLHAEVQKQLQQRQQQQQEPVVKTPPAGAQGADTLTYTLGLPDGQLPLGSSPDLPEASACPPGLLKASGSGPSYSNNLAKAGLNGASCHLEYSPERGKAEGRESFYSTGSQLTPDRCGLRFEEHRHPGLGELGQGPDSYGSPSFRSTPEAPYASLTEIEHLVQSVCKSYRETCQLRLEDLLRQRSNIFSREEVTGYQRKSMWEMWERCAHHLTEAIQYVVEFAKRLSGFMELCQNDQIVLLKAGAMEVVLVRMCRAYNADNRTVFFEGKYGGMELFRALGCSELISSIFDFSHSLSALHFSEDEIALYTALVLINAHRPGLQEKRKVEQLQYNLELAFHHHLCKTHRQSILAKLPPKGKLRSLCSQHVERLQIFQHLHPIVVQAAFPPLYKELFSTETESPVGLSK

In the case of `CCN(CCO)CCCC(C)Nc1ccnc2cc(Cl)ccc12` (stereo not drawn), in [1], the Potency entry was “inactive”. Also, in experiment [2], the result was inactive.

With `CCc1nc(N)nc(N)c1-c1ccc(Cl)cc1`, in experiment [3], the activation was 1.47% and 0.312%. The max response in [4] is -1.61% and -1.39%. Further, in experiment [5], the outcome was inactive.

As to `Nc1nc(Cl)nc2c1ncn2[C@H]1C[C@H](O)[C@@H](CO)O1`, in [3], the activation is 1.52%. Besides, in [4], the max response is -0.979%. The Potency in experiment [1] is 79.3 µM (active). For the same molecule, the molecule was classed as inactive in experiment [2].

`Cc1cc(O)c2c(c1)C(=O)c1cc(O)cc(O)c1C2=O`: in experiment [3], the Potency is 44.7 µM (active). Also, the max response in experiment [4] was -5.19% and -6.73%. The call in experiment [6], in experiment [7] and in experiment [5] was inactive. Besides, the Potency entry in [8] was “inactive”.

As for `Nc1ccc(S(N)(=O)=O)cc1`, the activation in [3] is -0.82%. Further, in experiment [4], the max response was 3.64%. For the same molecule, the molecule was called inactive in experiment [5].

Regarding `CC(=O)Nc1ccc(O)cc1`, the activation in experiment [3] was 1.7% and -0.186%. In addition, the result in experiment [5] was inactive.

With `CC(C)C[C@H](NC(=O)[C@H](Cc1ccccc1)NC(=O)c1cnccn1)B(O)O`, the Potency entry in experiment [1] is “inactive”. In addition, in [2], the molecule was called inactive.

As for `S=c1nc[nH]c2nc[nH]c12`, the Potency result in experiment [1] was “inactive”. For the same molecule, in [2], the outcome was inactive.

Regarding `CC1(C)NC(=O)N(c2ccc([N+](=O)[O-])c(C(F)(F)F)c2)C1=O`, the activation in experiment [3] was 1.77%. Further, the max response in [4] was -2.93%. Moreover, the outcome in experiment [6] and in [7] was inactive. Further, in experiment [8], the Potency result was “inactive”.

As for `O=c1c(O)c(-c2ccc(O)cc2O)oc2cc(O)cc(O)c12`, the activation in experiment [3] is 4.65%. The max response in experiment [4] is -3.16%. Also, the Potency entry in experiment [9] and in experiment [8] was “inactive” in each case. For the same molecule, the outcome in experiment [6] and in experiment [7] was inactive.

Regarding `C[C@@H](N)C1CCC(C(=O)Nc2ccncc2)CC1` (stereo partly drawn), the Potency result in experiment [1], in [9] and in [8] was “inactive” each time. The molecule was called inactive in [2], in experiment [6] and in experiment [7].

For `CNC[C@H](O)c1ccc(O)c(O)c1`, the activation in [3] was -0.576%. In addition, in [4], the max response is -0.497%. Also, the call in experiment [6] and in [7] was inactive. For the same molecule, the Potency result in experiment [8] was “inactive”.

Consider `CCN(CC)CCOc1ccc(Nc2ncc3cc(-c4c(Cl)cccc4Cl)c(=O)n(C)c3n2)cc1`, for which the Potency in [1] was 9.72e-06 µM (active). Further, the outcome in experiment [2] was inactive.

Turning to `Cc1ccc(C)c(OCCCC(C)(C)C(=O)O)c1`, in [3], the activation is -0.112% and 1.21%. Further, in experiment [4], the max response is 0.635% and 1.7%. Also, the molecule was classed as inactive in [10] and in experiment [5].

Turning to `COC(=O)[C@H](Cc1ccccc1)NC(=O)[C@@H](N)CC(=O)O` (H-Asp-Phe-OMe), in experiment [3], the activation is -1.45% and -0.834%. In [4], the max response is -1.47% and -4.11%. For the same molecule, the molecule was classed as inactive in experiment [10] and in [5].

In the case of `N[C@@H](Cc1cc(I)c(Oc2cc(I)c(O)c(I)c2)c(I)c1)C(=O)O`, in experiment [3], the Potency was 44.7 µM (active). In addition, the max response in [4] was -3.72%.

With `Cc1cccc(-c2[nH]ncc2-c2ccc3ncccc3n2)n1`, in [1], the Potency was 2.92 µM (active) and 2.23 µM (active). The molecule was classed as inactive in [2].

Regarding `CCOC(=O)C1=C(O)C(=O)N(Cc2ccccc2)C1`, in [1], the Potency result is “inactive”. Further, in [2], the molecule was classed as inactive.

Regarding `CCOC(=O)C(C)Oc1cccc2c(=O)n(CC(=O)Nc3ccc4c(c3)OCCO4)ccc12` (stereo not drawn), the Potency entry in experiment [1], in experiment [9] and in experiment [8] was “inactive” in each case. The result in [2], in experiment [6] and in [7] was inactive.

As for `COc1c2occc2cc2ccc(=O)oc12`, in [4], the max response was -3.1% and -0.368%.

With `Nc1cccc2c1CN(C1CCC(=O)NC1=O)C2=O` (stereo not drawn), the Potency result in experiment [1] is “inactive”. Besides, the result in experiment [2] was inactive.

Take `O=Nc1c(-c2c(O)[nH]c3cc(Br)ccc23)[nH]c2ccccc12`: the figures for the Potency in [1], in experiment [9] and in experiment [8] were 0.154 µM (active), 21.3 µM (active) and 2.59 µM (active), respectively. Also, the molecule was called inactive in [2], in [6] and in experiment [7].

Consider `Cc1cccc(C#Cc2ccccc2)n1`, for which the Potency entry in experiment [1] and in experiment [9] was “inactive” in each case. Further, the result in experiment [2], in [6] and in [7] was inactive. For the same molecule, the Potency in experiment [8] is 2.91 µM (active).

In the case of `c1ccc2[nH]c(-c3cscn3)nc2c1`, in experiment [4], the max response is -1.63% and -0.401%. Further, the result in experiment [10] and in [5] was inactive.

As to `COc1cc(OC)c(C(=O)CCCN2CCCC2)c(OC)c1`, in experiment [3], the activation was -1.93%. Moreover, in experiment [4], the max response was -0.755%.

Turning to `CC(=O)N1CCN(c2ccc(OC[C@H]3CO[C@](Cn4ccnc4)(c4ccc(Cl)cc4Cl)O3)cc2)CC1`, in [4], the max response was -0.168%. The Potency entry in experiment [9] and in experiment [8] was “inactive” throughout. Further, in [7], the call was inactive.

With `O=C(NOCC1CC1)c1ccc(F)c(F)c1Nc1ccc(I)cc1Cl`, the Potency result in experiment [1] was “inactive”. Also, the molecule was called inactive in experiment [2].

In the case of `CS(=O)(=O)OCCCCOS(C)(=O)=O`, in experiment [3], the activation is 2.49% and 0.0953% and 0.509%. In addition, the max response in [4] was -1.17% and -9.71% and -0.247%. For the same molecule, the call in experiment [10] and in experiment [5] was inactive.

For the molecule `Oc1ccc(-c2nc(-c3ccc(F)cc3)c(-c3ccncc3)[nH]2)cc1`, the Potency in [1] is 17.3 µM (active). For the same molecule, the result in experiment [2] and in experiment [6] was inactive. For the same molecule, the Potency result in experiment [9] and in [8] was “inactive” each time.
